Bioassay records from PubChem BioAssay.
An excerpt weighted towards active compounds, which were near 0.33% of everything screened.
FXIIa inh: human FXIIa protease inhibitors, primary screen, biochemical, single well | Coagulation factor XII (Homo sapiens), P00748 | purified human FXIIa, AMC substrate fluorescence, 2 h | inhibition, % at 10 µM | 0.2% of 33,000 active | AID 701, 2007; in the data active = inhibition above about 30%
Target sequence (P00748 20-372 limits assumed): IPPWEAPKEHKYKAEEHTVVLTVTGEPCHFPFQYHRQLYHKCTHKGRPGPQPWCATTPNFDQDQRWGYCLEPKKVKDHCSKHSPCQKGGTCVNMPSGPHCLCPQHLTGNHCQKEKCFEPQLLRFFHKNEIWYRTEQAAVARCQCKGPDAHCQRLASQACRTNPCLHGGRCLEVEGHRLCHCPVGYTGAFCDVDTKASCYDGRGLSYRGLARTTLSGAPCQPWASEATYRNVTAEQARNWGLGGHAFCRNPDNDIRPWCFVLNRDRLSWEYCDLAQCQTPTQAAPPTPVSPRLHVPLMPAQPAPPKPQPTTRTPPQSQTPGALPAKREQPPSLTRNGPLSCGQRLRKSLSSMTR
Target sequence (P00748 373-615 limits assumed): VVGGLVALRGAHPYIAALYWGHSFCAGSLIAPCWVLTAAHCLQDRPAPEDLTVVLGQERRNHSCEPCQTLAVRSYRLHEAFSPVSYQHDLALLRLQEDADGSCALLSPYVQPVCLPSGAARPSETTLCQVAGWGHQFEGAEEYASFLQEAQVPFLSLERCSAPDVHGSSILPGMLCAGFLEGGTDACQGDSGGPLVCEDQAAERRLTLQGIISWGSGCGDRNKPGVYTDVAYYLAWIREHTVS
FXIa inh: human FXIa protease inhibitors, primary screen, biochemical, single compound per well | Coagulation factor XI (Homo sapiens), P03951 | purified human FXIa, fluorogenic AMC substrate cleavage | inhibition, % at 10 µM | 0.3% of 33,000 active | AID 687, 2007;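 active = inhibition above 40% in the primary screen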
Numbers stand for hits; i = inactive.

SMILES	FXIIa inh	FXIa inh
CC(Cc1ccccc1)NC(=O)CSc1nc2nc3c(cc2c(=O)n1-c1ccccc1)COC(C)(C)C3 (centres undefined)	i	i
COc1ccc(CCNC(=O)COC(=O)c2cnc(C)cn2)cc1	i	i
COc1ccc(CCNC(=O)c2cccnc2)cc1	i	i
CCOC(=O)CN1C(=O)c2ccccc2C1=O	i	i
CCCCN(CCCC)S(=O)(=O)c1ccc(NC(=O)Cc2cccs2)cc1	i	i
COCCCNC(=O)c1ccc(Cn2c(=O)c3ccccc3n(Cc3ccccc3C#N)c2=O)cc1	i	i
COC(=O)c1ccc(COc2ccc3c4c(c(=O)oc3c2)CCC4)o1	i	i
Cc1c(SCCO)c(=O)[nH]c2cc3c(cc12)OCO3	i	i
COC(CNc1cc(=O)oc2ccccc12)OC	i	i
CC(C)CN1C(=S)SC(C)(C)C1n1oc(=O)n(-c2ccc(Cl)cc2)c1=O (centres undefined)	i	i
Cc1cnc(C(=O)OCC(=O)NCc2ccccc2)cn1	i	41
CCc1cccc(NC(=O)c2snc3c(=O)[nH]cnc23)c1	i	i
O=c1c(-c2ccco2)[n+]([O-])c2ccccc2n1OCc1ccccc1	i	i
O=c1c(-c2cc3ccccc3o2)[n+]([O-])c2ccccc2n1OCc1ccccn1	i	40
CCC(C)NS(=O)(=O)c1ccc(OCC(=O)N2CCC(C)CC2)cc1 (centres undefined)	i	i
Cc1cc(=O)n(CNC(=O)c2ccccc2)c(=S)[nH]1	i	i
O=C(Oc1ccc2c3c(c(=O)oc2c1)CCC3)c1ccco1	54	i
Cc1cccn2c(=O)c3cc(C(=O)N4CCN(c5ccccc5)CC4)n(C)c3nc12	i	i
CC(=NCCCn1ccnc1)c1c(O)n(Cc2ccccc2)c(=O)[nH]c1=O	i	i
COc1ccc(CCNC(=O)NC23CC4CC(CC(C4)C2)C3)cc1OC	i	i
CC(=O)c1ccc(OC(=O)c2ccc(Br)o2)cc1	50	i
O=C(NC(C(=O)c1ccccc1)n1c(=O)cc[nH]c1=S)c1ccccc1 (centres undefined)	i	48
Cc1c(O)ccc(C(=O)CN2C(=O)c3ccccc3C2=O)c1O	i	59
Cc1ccc(OC(=O)c2ccc(Br)o2)cc1	i	i
Cc1cccc(NC(=O)c2snc3c(=O)[nH]cnc23)c1	i	103
